This excerpt belongs to a sample that is enriched for hits.
LmPK inhibitor: qHTS Assay for Inhibitors of Leishmania Mexicana Pyruvate Kinase (LmPK) | Q27686 | purified LmPK, Kinase-Glo ATP luminescence, 1 h | Potency, µM (doses to about 57.5 µM), without a hit: at the top dose activity change, negative = inhibition, hits mostly inhibitors | 290,000 compounds, 0.37% hits; also: potency is read from the fitted curve at half-maximal effect; % is scaled to controls: 0 for no effect and ±100 for the full control effect
Target sequence (Q27686 whole entry, looked up): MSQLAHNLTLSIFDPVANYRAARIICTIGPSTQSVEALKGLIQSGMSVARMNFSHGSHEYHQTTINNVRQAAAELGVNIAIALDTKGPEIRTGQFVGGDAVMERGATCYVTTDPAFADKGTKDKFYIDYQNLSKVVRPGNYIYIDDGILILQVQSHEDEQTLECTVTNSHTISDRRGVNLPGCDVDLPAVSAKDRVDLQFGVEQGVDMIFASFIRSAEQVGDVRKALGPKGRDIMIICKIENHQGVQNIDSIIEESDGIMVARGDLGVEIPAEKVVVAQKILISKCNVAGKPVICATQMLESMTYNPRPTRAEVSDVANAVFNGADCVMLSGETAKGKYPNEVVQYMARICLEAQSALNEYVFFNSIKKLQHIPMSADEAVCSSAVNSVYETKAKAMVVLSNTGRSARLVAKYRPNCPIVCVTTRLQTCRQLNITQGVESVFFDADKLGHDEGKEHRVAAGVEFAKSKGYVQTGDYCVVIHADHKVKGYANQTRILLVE
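Purified LmPK (0.1 nM) with 0.5 mM PEP and 0.1 mM ADP in imidazole buffer pH 7.2 with MgCl2/KCl, 1 h at room temperature. ATP formed was read by luciferase luminescence and normalized to no-enzyme and uninhibited controls.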
RE007 growth inh: qHTS Assay for Inhibitors of the HIV-1 protein Vpr; S. pombe RE007 Vpr strain, BacTiter-Glo ATP luminescence, 24 h; Potency, µM (doses to about 92.2 µM), for the others: at the top dose activity change, negative = less growth, usual class: inhibitors; 360,000 compounds, 0.21% hits; active = well fitted falling curve with a large enough effect; inconclusive = small, poorly fitted or top-dose-only effect; inactive = no such curve, though single readings can be large or run the other way; also: potency is read from the fitted curve at half-maximal effect; % is scaled to controls: 0 for no effect and ±100 for the full control effect; nearly all actives have a fitted effect of over 50% in size
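Fission yeast RE007 carrying one integrated HIV-1 vpr copy, seeded at OD 0.01 in PMG+AL medium with 23 nL pinned compound. Grown 24 h at 30 degrees; viability read by BacTiter-Glo luminescence after 5 min.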
Shiga inhibitor: A qHTS for Small Molecule Inhibitors of Shiga Toxin. Vero cells, Shiga toxin protein synthesis inhibition reporter. inhibition, % at 38.7 µM. 290,000 compounds, 9.2% hits. AID 2315, 2010; in the data active = inhibition mostly above about 28%, no sharp cut-off; inactive = mostly below about 43%; also: 0% is about no effect
TbPYK inhibitor: qHTS of Trypanosoma Brucei Inhibitors | TbPYK enzyme, Kinase-Glo Plus ATP luminescence, 45 min | pyruvate kinase (Trypanosoma brucei), Q57TT1 | 410,000 compounds, 0.12% hits | AID 624173, 2012 | Potency, µM (doses to about 76.8 µM), without a hit: at the highest dose activity, negative = inhibition, most hits filed as inhibitors; also: potency is read from the fitted curve at half-maximal effect; % is scaled to controls: 0 for no effect and ±100 for the full control effect; nearly all actives have a fitted effect of over 50% in size
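In this concentration-response screen, enzyme-free wells defined baseline while DMSO plates tracked drift. Each reaction combined TbPYK, substrate, compound and 130 uM ADP for 45 min at room temperature. Kinase-Glo Plus luminescence gave the signal.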
Giardia FBPA inh: qHTS Assay for Inhibitors of Fructose-1,6-bisphosphate Aldolase from Giardia Lamblia; purified Giardia FBPA; AID 2451, 2010; 290,000 compounds, 0.71% hits; Potency, µM (series often up to 59.6 µM), inactives show top-dose activity, negative = inhibition, usual class: inhibitors; also: potency is read from the fitted curve at half-maximal effect; % is scaled to controls: 0 for no effect and ±100 for the full control effect; nearly all actives have a fitted effect of over 55% in size
Target sequence (A8B2U2 whole entry, looked up): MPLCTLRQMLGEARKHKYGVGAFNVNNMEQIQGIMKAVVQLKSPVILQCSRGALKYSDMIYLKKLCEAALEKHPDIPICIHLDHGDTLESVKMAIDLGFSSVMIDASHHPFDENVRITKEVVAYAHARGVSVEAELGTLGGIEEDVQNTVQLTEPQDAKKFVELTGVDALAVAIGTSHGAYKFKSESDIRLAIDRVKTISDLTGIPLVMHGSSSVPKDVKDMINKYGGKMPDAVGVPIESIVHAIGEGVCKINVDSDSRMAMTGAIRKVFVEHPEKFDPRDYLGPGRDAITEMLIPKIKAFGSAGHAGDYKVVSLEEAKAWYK
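Giardia FBPA (40 nM reagent) was preincubated 10 min at RT with compound (up to 57.5 uM final), then substrate plus GAPDH/TPI/NAD/arsenate coupling system with diaphorase/resazurin was added; resorufin fluorescence (525/598 nm) was read after 20 min.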
CHX counter: Cycloheximide Counterscreen for Small Molecule Inhibitors of Shiga Toxin | cell reporter, cycloheximide protein synthesis inhibition counterscreen | 300,000 compounds, 12% hits | AID 2314, 2010 | max response, %; in the data active = max response mostly above about 13%, no sharp cut-off; inactive = mostly below about 14%; also: read at 38.3 µM for the half of the compounds with a filed dose; 0% is about no effect
An asterisk follows results filed as active; ? = inconclusive; . = not tested or not shown; + = active, no number. Unless noted, calls follow the shape of the dose curve; as a rule, active = well fitted curve in the direction sought with a large enough effect; inconclusive = small, poorly fitted or top-dose-only effect, or another doubt; inactive = no such curve, though single readings can be large; an effect the other way counts as inactive or inconclusive.

SMILES | LmPK inhibitor | RE007 growth inh | Shiga inhibitor | TbPYK inhibitor | Giardia FBPA inh | CHX counter
CCOc1ccc(NC(=O)c2ccc3snnc3c2)cc1 | -1.9% | -21.4% | 42.8* | -7.3% | -0.4% | 25.7
COc1ccccc1C(=O)Nc1ccc(Cc2ccncc2)cc1 | 2.3% | -10.9% | -3.2 | 4.7% | -6.5% | 12.9*
CCCC(=O)N(c1ccc2oc(-c3ccccc3)c(C(=O)OCC)c2c1)S(=O)(=O)c1ccc(C)cc1 | . | . | . | -6.0% | . | .
c1ccc(-c2n[nH]c3ccccc23)cc1 | 6.3% | -12.1% | -38.8 | 4.1% | -10.9% | 14.8
COc1cc(/C=C/c2ccc3cccc(OC)c3n2)c(O)c([N+](=O)[O-])c1 | -3.8% | -9.6% | 18.0 | -3.1% | -2.6% | 1.2
Cc1cccc(-n2ncc3c2CCCC3NC(=O)Cn2cccn2)c1C (stereo not drawn) | -5.8% | 1.1% | 10.5 | -1.1% | . | 19.0*
COc1nccnc1NS(=O)(=O)c1ccc(NCc2cc(Br)ccc2O)cc1 | -4.6% | 11.5% | 57.1* | 9.3% | 4.0% | 37.1*
CN(C)c1ccc(-c2nc3ccccn3c2Nc2ccc3c(c2)OCCO3)cc1 | . | . | . | 3.2% | . | .
CC(=O)Cn1cnc2sc(-c3ccccc3)cc2c1=O | 0.9% | ? | 35.5* | 1.7% | 8.3% | 38.6*
COC(=O)c1ccc(C(NC(=O)OCc2ccccc2)/C(F)=C/[C@@H](C)C(=O)NCc2cccnc2)cc1 (stereo partly drawn) | . | . | . | . | 1.1% | .
COc1ccc(C(=O)NCc2cccnc2)cc1OC | -4.3% | -13.0% | -9.0 | 3.0% | -9.2% | 6.6
CC(C(=O)Nc1ccc2c(c1)OCO2)N1CCN(C)CC1 (stereo not drawn) | -12.3% | 23.6% | -14.9 | 6.6% | ? | 0.4
Cc1nn(C)c(C(=O)NC(=S)Nc2ccccc2O)c1Cl | 1.2% | -24.9% | 19.0 | -1.8% | . | 10.5*
O=C(Nc1nccs1)c1sc2ccccc2c1Cl | -11.3% | -25.5% | 78.0* | -5.9% | 1.2% | 30.1*
CCCc1nc2ccccc2c(=O)n1/N=C/c1ccccc1O | 3.8% | 1.2% | 59.0 | 3.8% | -4.7% | 47.0*
CCn1cc(CN2CCCC(C(=O)Nc3ccc(-c4nc5ccccc5[nH]4)cc3)C2)c(C)n1 (stereo not drawn) | -15.0% | 3.3% | 33.9 | 0.5% | . | 25.6*
COc1ccc2c(c1)CCC1[C@@H]2CCC2(C)[C@@H](NCCCCCCN3C(=O)C=CC3=O)CC[C@@H]12 (stereo partly drawn) | . | . | . | . | 14.1% | .
COc1cccc(C(=O)NCC(=O)N/N=C/c2ccc3c(c2)OCO3)c1 | -1.7% | -5.0% | 82.8* | -2.1% | 1.3% | 43.6*
CCn1c(NC(C)=O)nc2ccccc21 | -8.4% | -23.0% | -3.0 | -6.2% | -7.3% | -3.3
O=C(CSc1ncnc2sc3c(c12)CCCC3)c1ccco1 | 3.4% | -9.8% | 156.3* | -18.9% | 6.0% | 68.3*
O=C1c2ccccc2C(=Cc2cccnc2)c2ccccc21 | . | -3.7% | . | 5.0% | . | .
CN1CCN(CCCNC(=O)c2cnn(-c3ccccc3)c2-n2cccc2)CC1 | . | . | . | -2.2% | . | .
O=C(O)[C@H]1CCCN1 | . | . | 0.3 | . | -16.7% | -4.8
CCOC(=O)c1ccc(-c2ccc(/C=N/NC(=O)c3cncc(Br)c3)o2)cc1 | 0.7% | 1.7% | 40.3* | 0.0% | 4.6% | 12.8*
O=[N+]([O-])c1cc(O)c2ncccc2c1 | 13.0% | 7.94µM* | 29.9 | -0.3% | ? | 22.4*
SMILES | LmPK inhibitor | RE007 growth inh | Shiga inhibitor | TbPYK inhibitor | Giardia FBPA inh | CHX counter
O=C(Nc1ccc(Cl)cn1)Nc1ccccc1Cl | -0.9% | -7.1% | 8.9 | 2.6% | 11.7% | 5.8
CC(C)(C)c1ccc(C(=O)N2CCC(C(=O)c3ccccc3)CC2)cc1 | 5.5% | 5.0% | -3.4 | -4.3% | 8.0% | -1.8
Cc1ccc(NC(=O)c2ccc3nc(N4CCOCC4)sc3c2)c(Cl)c1 | -4.6% | 1.1% | 4.0 | -20.0% | -3.9% | 16.3*
O=C(COc1ccccc1)NCC(=O)NC1=NCCS1 | -0.8% | -6.7% | -10.8 | -3.0% | -3.9% | -2.7
C[C@H]1CN([C@@H](C)CO)C(=O)CCCn2cc(nn2)CO[C@@H]1CN(C)C(=O)Nc1cccc(F)c1 | . | -11.0% | . | 5.4% | . | .
O=C(NC(=S)Nc1ccccc1[N+](=O)[O-])c1ccccc1Cl | 0.3% | -1.9% | 125.2* | -2.1% | ? | 47.8*
CCOc1ccc(C(=O)Nc2cccc(OCc3cc(=O)n4cc(C)sc4n3)c2)cc1 | . | . | . | -5.5% | . | .
CCc1ccc(C(=O)Nc2cc(C)ccc2F)s1 | -16.3% | -2.9% | 104.8* | 3.4% | -22.6% | 70.2*
Cc1nnc(SCC(=O)N2CCCCC2)s1 | 4.8% | -13.8% | 33.8* | -5.2% | 3.2% | 17.6*
COC(=O)CN1C(=O)c2cccc3cccc1c23 | -4.4% | -5.1% | -7.1 | -1.3% | -2.6% | -1.3
CS(=O)(=O)n1nc(OC(=O)c2cc(Br)ccc2Cl)cc1N | 0.4% | 2.3% | 5.4 | -11.7% | 8.6% | -2.9
O=C(O)c1cccc(NC(=O)C2CCCO2)c1 (stereo not drawn) | 1.4% | 11.8% | 24.8 | 3.0% | 2.6% | 3.5
CC(=O)Nc1ccc(C(=O)CSc2nnnn2C2CCCC2)cc1 | -10.7% | 2.6% | 24.2 | -5.4% | -1.6% | 15.2*
Cc1ccccc1-c1nnn(CC(=O)N2CCN(C(=O)c3ccco3)CC2)n1 | . | -14.1% | . | 2.1% | . | .
Cc1onc(-c2ccccc2Cl)c1C(=O)Nc1nnc(C(C)C)s1 | -0.2% | 1.3% | -8.3 | -5.1% | -0.4% | -3.8
CCNc1nnc(-c2ccncc2)s1 | -8.8% | ? | 8.1 | 5.3% | 5.5% | -1.6
Cn1cc(C(=O)C(=O)NC2CCCCC2)c2ccccc21 | 2.4% | -18.5% | 55.1* | -3.2% | . | 33.4*
CNS(=O)(=O)c1cccc(C(=O)OCC(=O)Nc2ccc3ccccc3c2)c1 | . | -0.2% | . | 1.2% | . | .
O=C(NC(=S)NNC(=O)c1ccco1)c1ccc(F)cc1 | 0.7% | -28.9% | + | ? | 16.7% | 24.0*
CC(C)Oc1ccc(/C(O)=C2/C(=O)C(=O)N(CCN3CCOCC3)C2c2ccccc2)cc1 (stereo not drawn) | -1.2% | 1.4% | 112.3* | 7.8% | 27.4% | 25.2*
O=C1/C(=C\c2cccc(O)c2O)SC(=S)N1Cc1ccccc1 | -3.2% | ? | -0.7 | -19.3% | ? | -0.6
CC(C)(C)c1cc(-c2n[nH]c(=S)n2-c2ccccc2F)n[nH]1 | 14.1µM* | -11.7% | 73.9* | ? | -17.4% | 40.3*
Cc1nnc2sc(-c3ccc(N(C)C)cc3)nn2c1=O | -10.7% | -11.9% | 53.7* | -5.0% | 0.0% | 27.7*
CC(CCc1ccccc1)NC(=O)C(=O)Nc1ccccc1 (stereo not drawn) | -3.6% | -29.5% | 99.8* | -5.1% | 5.3% | 55.6*

Assay outcomes from PubChem.
